Screens from PubChem BioAssay.
CHO-K1 Ca ag – nonselective activator or artifact in parental CHO-K1 cells; Fluo-8 calcium fluorescence; scaled to maximal ATP response, vehicle zero; activation, % at 3 µM; actives 0.48% (n = 360,000); AID 602248; in the data active = activation above about 15%;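 also: untransfected CHO-K1 host cells lacking M1 receptor as counterscreen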
CHO-K1 Ca antag – M1 antagonist counterscreen hit in parental CHO-K1 cells; ATP-induced calcium, Fluo-8 fluorescence; actives 0.6% (n = 360,000); AID 602250; inhibition, % at 3 µM;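 active = inhibition above a per-plate cutoff, the plate's mean sample inhibition plus 3 SD, cut at about 24% in these data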
CHRM1 PAM – potentiates human M1 receptor response to acetylcholine | CHO-K1 hM1, Fluo-8 calcium fluorescence, ACh EC20; 0% = ACh EC20, 100% = maximal ACh | activation, % at 3 µM | actives 0.088% (n = 360,000) | AID 588819; in the data active = activation above about 19%, passing the limit was not always enough
Target sequence (P11229 whole entry, looked up): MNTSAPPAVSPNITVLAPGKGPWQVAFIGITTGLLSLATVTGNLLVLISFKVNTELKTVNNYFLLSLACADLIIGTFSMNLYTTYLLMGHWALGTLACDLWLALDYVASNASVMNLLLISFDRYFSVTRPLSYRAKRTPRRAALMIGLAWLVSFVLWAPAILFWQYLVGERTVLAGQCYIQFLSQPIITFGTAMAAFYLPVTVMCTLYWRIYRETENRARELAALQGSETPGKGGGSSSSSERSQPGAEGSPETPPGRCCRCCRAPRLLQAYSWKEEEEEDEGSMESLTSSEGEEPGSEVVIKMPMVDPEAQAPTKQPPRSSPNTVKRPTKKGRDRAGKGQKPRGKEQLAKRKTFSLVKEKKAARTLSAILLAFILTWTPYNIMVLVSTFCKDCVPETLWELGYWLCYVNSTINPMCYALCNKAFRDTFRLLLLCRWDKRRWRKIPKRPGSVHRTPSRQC
CHRM1 agonist – human M1 muscarinic receptor agonism; CHO-K1 hM1, Fluo-8 calcium fluorescence, agonist mode; 0% DMSO, 100% acetylcholine EC100; activation, % at 3 µM; actives 0.33% (n = 360,000);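 active = activation above the run's mean compound activation plus 3 SD, cut at about 16% in these data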;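 also: peak over basal fluorescence ratio within a 140 s kinetic read after compound addition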
CHRM1 antagonist – human CHRM1 antagonism; P11229; CHO-K1 hM1, Fluo-8 calcium fluorescence, ACh EC80 antagonist; inhibition, % at 3 µM; actives 1.3% (n = 360,000); AID 588852;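 active = percent inhibition above its own plate's cutoff, namely the mean of that plate's compound wells plus 3 SD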;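 also: peak over basal fluorescence ratio during 140 s after agonist addition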
CHO-K1 Ca PAM – counter-screen for M1 PAMs: effect in parental CHO-K1 cells; ATP EC20, Fluo-8 calcium fluorescence; 0% at ATP EC20, 100% at ATP max; activation, % at 3 µM; actives 0.02% (n = 360,000); AID 602247;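 active = activation above the run cutoff, the mean activation of all test compounds plus 3 SD, cut at about 40% in these data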;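 also: peak over basal fluorescence ratio in a 140 s read after ATP addition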
Large screens that a line does not name were inactive. This is a sample that favours compounds with a hit; in the whole collection about 2.4% have one here.

CN1C(=O)c2ccc(C(=O)NCc3ccco3)cc2C1=O	none
Cc1ccc(Cc2c(C)nc3nc(SCC(=O)NCCCN4CCCC4)nn3c2C)cc1	CHRM1 antagonist 28.8
CC(C)OCCCn1c(SCC(=O)N2CCCC2=O)nc2ccccc2c1=O	CHO-K1 Ca ag 15.3
CC[C@@H](C)[C@@H]1CN([C@@H](C)CN2CCC[C@H]2CN2C(N)=NC[C@@H]2Cc2ccccc2)C(=N)N1CCc1ccc(Cl)c(Cl)c1	CHRM1 antagonist 49.1
CN1CCN(S(=O)(=O)c2ccc3c(c2)C(C)(C)C(=O)N3C)CC1	CHO-K1 Ca antag 25
CC1=CC(C)(C)N(C(=O)CCl)c2cc(C)ccc21	none
COc1ccc(CC(=O)NNC(=O)c2cc(Cl)ccc2OC)cc1	none
Cc1ccc(OCCN2C(=O)C(=O)c3cc(C)ccc32)cc1	none
O=C(CCNC(=O)c1ccc(Cl)cc1)Nc1ncccc1O	none
CC(NC(=O)Nc1cccc(Cl)c1)C(c1cccs1)N1CCCC1 (stereo not given)	none
COc1ccc(NC(=O)C2(c3ccccc3)CCCC2)cc1	none
CCc1c(O)nc(SCC(=O)Nc2ccccc2)n(-c2ccccc2C)c1=O	CHRM1 PAM 29
COc1cc(C(C)=O)ccc1OCCN1CCC(Cc2ccccc2)CC1	CHRM1 antagonist 45
O=S1c2ccccc2Nc2ccccc21	CHRM1 PAM 27.1
C[C@H](CO)N1C[C@H](C)[C@@H](CN(C)S(=O)(=O)c2cn(C)cn2)OCc2cnnn2CCCC1=O	none
COc1ccc(CCN2CC(O)=C(c3nc(C)cs3)C2=N)cc1OC	none
CC(C)OC(=O)CSc1nnc(CNc2ccc(Cl)cc2)n1Cc1ccccc1	CHO-K1 Ca antag 36
COc1ccc2[nH]c(=O)c(CN(Cc3cccs3)S(=O)(=O)c3cccc4nsnc34)cc2c1	CHRM1 antagonist 31.5
CCC(C)(C(=O)NC1CCCC1)N(Cc1cccs1)C(=O)c1ccc2c(c1)OCO2 (stereo not given)	CHO-K1 Ca ag 16
O=C(c1ccccc1)N1N=C(c2ccc(F)cc2)CC1(O)C(F)(F)F (stereo not given)	none
CC1CC(C)CN(CCCCOc2ccc([N+](=O)[O-])cc2)C1 (stereo not given)	CHRM1 antagonist 24
CCC1CCCCN1CCNS(=O)(=O)c1ccc2c(c1)oc(=O)n2C (stereo not given)	CHRM1 antagonist 50
COc1ccc(CCN2CC(O)=C(c3nc4ccccc4c(=O)[nH]3)C2=N)cc1OC	CHO-K1 Ca antag 29.7
Cc1ccc(OCCCCNC2CCCC(C)C2C)c(C)c1 (stereo not given)	CHRM1 antagonist 48
CCOc1ccccc1CN1CCN(CC2=Cc3cc(OC)ccc3OC2)CC1CCO (stereo not given)	CHRM1 antagonist 34.4
CN(C)C(=O)c1ccc(NC(=O)COc2cccc3c2OC(C)(C)C3)cc1	none
CCCSc1nnc(-c2ccccc2NC(=O)CC)c(=O)[nH]1	none
O=C(NC1CCN(S(=O)(=O)c2ccccc2)CC1)c1ccc(F)cc1	none
CCO[C@H]1OC(C(N)=O)=C[C@@H](C(C)(C)C)[C@@H]1CCCO	none
CCN(CC)S(=O)(=O)c1cc(C(=O)OCC(=O)Nc2cccc(C)c2C)ccc1F	none
C=CCn1c(NC(=O)c2ccc(C)cc2)nc2ccccc21	none
CCc1ccc(C2C(C#N)=C(N)SC(N)=C2C#N)cc1	CHO-K1 Ca ag 21.4, CHRM1 agonist 17.2
OC12CCCCC1C(c1ccc3c(c1)OCO3)N(Cc1cccc(F)c1)CC2 (stereo not given)	none
CCOC(=O)c1c(C)[nH]c(C(=O)COC(=O)COc2ccc(OC)cc2)c1C	CHO-K1 Ca ag 16
O=C(NC1CCCc2ccccc21)C1CCN(C(=O)c2sccc2-n2cccc2)CC1 (stereo not given)	none
CCOC(=O)N1CCC(NC(=O)c2cccc3c2C(=O)N(CCOC)C3)CC1	none
Cc1ccc(Cc2c(C)nc3nc(SCC(=O)NCCCN4CCCCC4)nn3c2C)cc1	CHRM1 antagonist 26.4
Cc1ccccc1OCCC(=O)OCC(=O)c1c(N)n(CC(C)C)c(=O)n(C)c1=O	CHO-K1 Ca ag 15, CHO-K1 Ca antag 24, CHRM1 antagonist 38
COc1cc(CN2CCCN(C)CC2)cc([N+](=O)[O-])c1O	none
O=C1OCCN1C(=O)[C@H]1[C@H](c2ccc(Cl)cc2)C(c2ccc(F)cc2)=NN1c1ccccc1	none
